G9a block: inhibitors of human histone lysine methyltransferase G9a; Q96KQ7; G9a H3K9 monomethylation, AlphaScreen, 2 h; Potency, µM (series often up to 102 µM), without a hit: at the top dose activity, negative = inhibition, most hits filed as inhibitors; 8.8% of 350,000 active; also: potency is read from the fitted curve at half-maximal effect; % is scaled to controls: 0 for no effect and ±100 for the full control effect; nearly all actives have a fitted effect of over 75% in size
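G9a (20 nM) was preincubated 15 min with compound, then reacted 2 h at room temperature with 500 nM biotin-H3K9 peptide and 20 µM SAM. Monomethyl-H3K9 detected by AlphaScreen using anti-H3K9me1 antibody.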
BAZ2B block: inhibitors of human BAZ2B bromodomain. Q9UIF8. AlphaScreen BAZ2B-H3K14Ac peptide displacement. Potency, µM (titrated, usually from 114 µM), for inactives: at the top dose activity change, negative = inhibition, hits mostly inhibitors. 4.4% of 360,000 active; also: potency is read from the fitted curve at half-maximal effect; % is scaled to controls: 0 for no effect and ±100 for the full control effect; nearly all actives have a fitted effect of over 60% in size
Target sequence (Q9UIF8 whole entry, looked up): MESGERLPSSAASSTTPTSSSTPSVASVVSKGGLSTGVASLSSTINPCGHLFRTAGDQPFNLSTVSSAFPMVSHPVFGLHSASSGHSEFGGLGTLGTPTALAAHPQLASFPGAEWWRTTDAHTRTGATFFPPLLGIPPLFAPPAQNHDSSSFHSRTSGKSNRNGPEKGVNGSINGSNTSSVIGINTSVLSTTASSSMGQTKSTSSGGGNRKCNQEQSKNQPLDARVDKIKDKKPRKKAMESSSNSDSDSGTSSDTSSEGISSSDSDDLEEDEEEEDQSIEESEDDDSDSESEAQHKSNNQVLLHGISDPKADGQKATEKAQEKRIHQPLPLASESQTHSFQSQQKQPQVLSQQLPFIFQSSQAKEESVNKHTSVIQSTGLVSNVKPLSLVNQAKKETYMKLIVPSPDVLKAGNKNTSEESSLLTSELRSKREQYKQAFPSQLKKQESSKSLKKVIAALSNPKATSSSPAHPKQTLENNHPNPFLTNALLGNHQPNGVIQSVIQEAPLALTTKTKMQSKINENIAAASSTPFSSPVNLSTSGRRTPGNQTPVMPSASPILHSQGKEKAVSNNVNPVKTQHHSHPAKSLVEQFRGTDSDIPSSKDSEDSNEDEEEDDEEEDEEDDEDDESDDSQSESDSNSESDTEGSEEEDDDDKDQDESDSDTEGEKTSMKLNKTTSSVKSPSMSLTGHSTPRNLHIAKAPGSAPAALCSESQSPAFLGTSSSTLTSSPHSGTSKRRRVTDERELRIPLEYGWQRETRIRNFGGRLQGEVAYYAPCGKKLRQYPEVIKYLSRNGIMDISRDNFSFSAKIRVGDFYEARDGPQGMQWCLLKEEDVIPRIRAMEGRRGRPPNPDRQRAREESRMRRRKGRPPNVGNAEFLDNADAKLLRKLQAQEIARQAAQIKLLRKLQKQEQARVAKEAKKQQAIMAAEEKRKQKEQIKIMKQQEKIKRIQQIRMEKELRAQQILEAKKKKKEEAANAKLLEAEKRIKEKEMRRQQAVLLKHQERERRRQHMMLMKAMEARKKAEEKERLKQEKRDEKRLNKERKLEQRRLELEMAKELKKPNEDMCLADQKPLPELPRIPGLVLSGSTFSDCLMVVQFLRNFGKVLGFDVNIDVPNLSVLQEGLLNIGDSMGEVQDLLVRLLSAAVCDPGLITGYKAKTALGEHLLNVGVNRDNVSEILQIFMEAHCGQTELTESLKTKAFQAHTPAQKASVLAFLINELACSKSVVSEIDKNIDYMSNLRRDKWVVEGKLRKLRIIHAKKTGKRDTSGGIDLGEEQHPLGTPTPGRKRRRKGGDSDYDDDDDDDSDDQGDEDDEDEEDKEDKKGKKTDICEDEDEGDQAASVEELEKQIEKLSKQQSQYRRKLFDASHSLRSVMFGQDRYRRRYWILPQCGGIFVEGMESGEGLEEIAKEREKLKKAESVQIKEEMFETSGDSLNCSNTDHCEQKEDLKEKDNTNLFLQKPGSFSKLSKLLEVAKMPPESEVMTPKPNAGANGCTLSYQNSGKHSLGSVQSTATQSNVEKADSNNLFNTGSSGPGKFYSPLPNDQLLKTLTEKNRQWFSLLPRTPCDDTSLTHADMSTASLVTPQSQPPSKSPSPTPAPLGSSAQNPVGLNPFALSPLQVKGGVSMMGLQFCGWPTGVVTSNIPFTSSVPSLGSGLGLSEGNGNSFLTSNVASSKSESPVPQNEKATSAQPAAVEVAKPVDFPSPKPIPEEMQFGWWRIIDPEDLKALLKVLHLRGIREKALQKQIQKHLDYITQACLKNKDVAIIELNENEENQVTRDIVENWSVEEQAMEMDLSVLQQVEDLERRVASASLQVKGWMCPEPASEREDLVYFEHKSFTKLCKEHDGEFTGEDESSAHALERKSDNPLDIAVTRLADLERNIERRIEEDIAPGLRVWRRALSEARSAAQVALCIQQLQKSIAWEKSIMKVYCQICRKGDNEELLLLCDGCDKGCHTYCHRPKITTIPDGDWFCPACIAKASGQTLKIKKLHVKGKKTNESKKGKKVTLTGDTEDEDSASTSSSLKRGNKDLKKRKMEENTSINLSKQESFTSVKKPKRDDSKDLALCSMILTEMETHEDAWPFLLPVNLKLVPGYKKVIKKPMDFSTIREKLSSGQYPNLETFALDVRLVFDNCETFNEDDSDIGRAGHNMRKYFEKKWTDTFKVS
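BAZ2B 50 nM plus b-H3(5-23)K14Ac 50 nM, PBS pH 7.4/0.01% Tween-20, 30 min RT; compound added (max 110 uM), 30 min RT; streptavidin donor/Ni-chelate acceptor beads 10 ug/mL final, 20 min dark; AlphaScreen read.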
HP1b binding inh: inhibitors of HP1-beta chromodomain binding to methylated histone tails; 0.56% of 390,000 active; AlphaScreen HP1-beta / biotin-H3K9me3 peptide binding; AID 540317; Potency, µM (highest dose often 114 µM), for the others: at the highest dose activity change, negative = inhibition, actives largely listed as inhibitors; also: potency is read from the fitted curve at half-maximal effect; nearly all actives have a fitted effect of over 70% in size
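HP1-beta protein (50 nM final) preincubated 30 min at room temperature with biotinylated H3(1-18)K9me3 peptide (50 nM) in PBS pH 7.4, 0.01% Tween-20, then compound added for 30 min. AlphaScreen streptavidin donor/nickel chelate acceptor beads (10 ug/mL final), 30 min dark, luminescence read.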
JMJD2A Tudor inh: JMJD2A Tudor domain (human) inhibition; O75164; AlphaScreen JMJD2A-Tudor / H3K4me3 peptide binding; Potency, µM (doses to about 114 µM), without a hit: at the top dose activity change, negative = inhibition, hits mostly inhibitors; 4.4% of 390,000 active; AID 504339; also: potency is read from the fitted curve at half-maximal effect; % is scaled to controls: 0 for no effect and ±100 for the full control effect; nearly all actives have a fitted effect of over 50% in size
PI5P4Ka inh: blocks human PI5P4K alpha kinase activity. PI5P4Kalpha enzyme, ADP-Glo luminescence, 60 min; hits give low values. 1.2% of 330,000 active. max response, %. P48426; active = max response of -50% or lower; inconclusive = between -30% and -50%; inactive = -30% or higher; also: value at the top dose of about 77 µM; % is scaled to controls: 0 for no effect and ±100 for the full control effect
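PI5P4Kalpha ADP-Glo assay; 5 microM ATP final; 60 min RT reaction; HEPES pH 7.4/EGTA/CHAPS, 5% DMSO; controls lacking substrate or enzyme; luminescent end-point.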
PLK1 PBD block: blocks phosphopeptide binding to human PLK1 polo-box domain; P53350; Plk1 PBD binding of FITC phosphopeptide, fluorescence polarization; Potency, µM, without a hit: max response, negative = inhibition, most hits filed as inhibitors; 2.8% of 360,000 active; also: potency is read from the fitted curve at half-maximal effect; series mostly up to about 57 µM; % is scaled to controls: 0 for no effect and ±100 for the full control effect; nearly all actives have a fitted effect of over 65% in size
Active calls of the source: *; ? = inconclusive; . = not tested or not shown; [ ] = remark or other dose. The list is not random: actives were taken first. Their share in the collection is about 12%. Unless noted, calls follow the shape of the dose curve; as a rule, active = well fitted curve in the direction sought with a large enough effect; inconclusive = small, poorly fitted or top-dose-only effect, or another doubt; inactive = no such curve, though single readings can be large; an effect the other way counts as inactive or inconclusive.

SMILES	G9a block	BAZ2B block	HP1b binding inh	JMJD2A Tudor inh	PI5P4Ka inh	PLK1 PBD block
CC(C)Oc1ccc(CNC(=O)c2ccc3c(c2)N(Cc2ccc(F)cc2)CCS3)cc1	1%[59 µM]	0%	31%	-17%	.	.
COc1ccccc1C(=O)Nc1cc(C)on1	-20%	2%	50%	1%	3	-10%
COc1ccc(C2C(C(=O)c3sc(C)nc3C)=C(O)C(=O)N2CCN2CCOCC2)cc1 (configuration not stated)	?	17%	20%	50µM*	9	-9%
CC(=O)Nc1ccc(Oc2cc(NC(C)=O)cc([N+](=O)[O-])c2)cc1	2%	-14%	?	18µM*	?	7.5µM*
CC(Sc1nc2ccccc2c(=O)[nH]1)C(=O)O (configuration not stated)	3.2µM*	-7%	13%	-8%	.	2%
COc1ccc(C(=O)NNC(=S)NC(=O)c2cccnc2)cc1	13µM*	9%	18%	-6%	5	-5%
O=Cc1s/c(=N\S(=O)(=O)c2ccccc2)n(CCCCl)c1Cl	45µM*	-16%	38%	-17%	0	4.7µM*
CCN(CC)S(=O)(=O)c1ccc2c(c1)N(CC(=O)N1CCN(c3cccc(C)c3)C(C)C1)C(=O)CO2 (configuration not stated)	-5%[59 µM]	-37%	-11%	-17%	.	.
C#CCOc1c(Cl)cc(/C=C2/C(=O)ON=C2C)cc1OC	40µM*	-3%	1%	-3%	0	4.7µM*
CCCOc1ccc(NC(=O)CC2C(=O)N(c3ccc(C)cc3)C(=O)N2C2CCCC2)cc1 (configuration not stated)	-1%[59 µM]	-11%	17%	-12%	.	.
COc1ccc(C=O)cc1COc1ccc(NC(C)=O)cc1	.	.	.	-23%	.	.
CCO[C@@H]1OC(C(=O)N2CCCCCCC2)=C[C@H](c2ccc3c(c2)OCO3)[C@H]1CCCO	2%[12.7 µM]	-11%	17%	-7%	-8	-2%
Cn1nccc1C(=O)NC(=S)Nc1cc(Cl)cc(Cl)c1	?	-16%	-7%	22µM*	-6	?
Cc1cc(Cl)ccc1N(CC(=O)NCc1ccc2c(c1)OCO2)S(C)(=O)=O	.	-8%	40%	-14%	2	-18%
N#CCN1CCN(CC(=O)c2ccc(Br)cc2)CC1	13µM*	-4%	34%	-5%	0	-4%
CCOC(=O)c1c(CC(C)C)csc1N	40µM*	?	17%	-14%	-4	?
Cc1ccc(C)c(CNC(=O)c2ccc3c(c2)nc2n3CCCCC2)c1	-21%[59 µM]	-3%	30%[57 µM]	-1%	.	.
C#CCOCCOCCOCCNc1nc(N2CCN(C(=O)[C@H](CCC(=O)O)n3cc([C@@H](N)CO)nn3)CC2)nc(N2CCN(C(=O)[C@H](CCC(=O)O)n3cc([C@@H](N)CCSC)nn3)CC2)n1	.	.	7%	79µM*	-4	-13%
O=C1/C(=C/c2ccc(O)c(O)c2)SC(=S)N1Nc1ccccc1	10µM*	3.5µM*	7.1µM*	10µM*	-61*	8%
COc1ccc(-c2csc(NC(=O)CSc3ccc(Br)cc3)n2)c(OC)c1	25µM*	?	16%	-16%	-1	-9%
CCCCn1c(-c2sccc2C)n[nH]c1=S	7.9µM*	-18%	?	4.5µM*	-15	-16%
CNC(=O)COc1ccc(Nc2nnc(-c3ccc(C)c(S(=O)(=O)NC(C)(C)C)c3)c3ccccc23)cc1	?	-14%	15%	-23%	.	.
COc1cccc(C(=S)N2CCCC2)c1OC	8.9µM*	5%	?	-2%	-11	24µM*
O=C(N/C(=C\c1ccco1)C(=O)N1CCCC1)c1ccccc1	40µM*	-2%	13%	-6%	-13	-12%
O=C(Cc1ccc(Cl)cc1)Oc1cccc2cccnc12	?	10µM*	21%	25µM*	2	-2%
SMILES	G9a block	BAZ2B block	HP1b binding inh	JMJD2A Tudor inh	PI5P4Ka inh	PLK1 PBD block
O=S(=O)(NCCc1ccccc1)c1cccc2cccnc12	50µM*	14%	3%	1%	-5	-29%
CCCCCn1cc2c(c1-c1ccccc1Br)c(=O)n(C)c(=O)n2C	-36%[59 µM]	-34%	-8%	?	.	.
Cc1cc(C)c(S(=O)(=O)ON2C(=O)c3ccccc3C2=O)cc1C	.	?	?	56µM*	-12	5.3µM*
COc1ccc(N2CC(C(=O)N3CCN(Cc4ccc5c(c4)OCO5)CC3)CC2=O)cc1 (configuration not stated)	2%	-14%	9%	-12%	2	-4%
Cc1cc(C)nc(SCc2n[nH]c(=S)n2C)n1	7.1µM*	12%	26%	40µM*	-7	-6%
O=C1NC[C@H](CCCCN2C[C@H](Cc3ccc(O)cc3)N(CCC3CCCCC3)C(=O)C2=O)N(CCc2ccc(O)cc2)C1=O	.	.	.	.	-2	-10%
COc1cc2ccc(NC(C)=O)cc2cc1OC	.	.	.	.	-1	-10%
C=C1C=CS(=O)(=O)N(Cc2ccccc2)C1	.	.	45%	-15%	.	.
N#Cc1nc(Cc2ccccc2)oc1N1CCN(c2cccc(Cl)c2)CC1	-2%[2.33 µM]	?	?	?	.	1%
COc1ccc(CNC(=S)Nc2ccccc2C)cc1	23%[59 µM]	-6%	-3%	?	-16	17µM*
CS(=O)(=O)Nc1ccc(-c2ccc(/C=C3\SC(N)=NC3=O)o2)cc1	?	-5%	17%	-29%	-65*	-12%
Cc1cc(C)c(CNC(=O)c2cc(C3CC3)nc3c2cnn3C(C)C)c(=O)[nH]1	?	2%	29%	-12%	-1	2%
COC(=O)c1[nH]c(C)c(/C(O)=C2\C(=O)C(=O)N(CCN3CCOCC3)C2c2ccco2)c1C (configuration not stated)	50µM*	0%	17%	-30%	7	2%
O=C(c1ccc(CSc2nc3ccncc3n2Cc2cccc(F)c2)cc1)N1CCCCC1	-3%[59 µM]	2%	46%	-11%	.	.
CCCC(NC(=O)Cc1c(C)c2cc3c(C)c(C)oc3c(C)c2oc1=O)C(=O)N[C@@H](Cc1ccccc1)C(=O)O (some centres not stated)	-133%[12.7 µM]	50µM*	?	56µM*	-6	?
CCC/C=C/c1ccc(CN2C(C)C(=O)N(Cc3cn(CCC4OCCCO4)nn3)CCS2(=O)=O)cc1 (configuration not stated)	.	.	.	.	-1	28%
COC(=O)c1sc(C(=O)OC)c(C(=O)OC)c1C(=O)OC	?	2%	43%	-1%	-6	-1%
C=CCn1c(SCC(=O)NCc2ccco2)nnc1C1CCCCC1	-51%	5%	21%	-7%	2	-3%
Cc1ccc(C(=O)Nc2nc3c(s2)CCCC3)o1	56µM*	-35%	12%	-33%	-10	-10%
O=C(Oc1cccc2ccccc12)c1ccco1	?	5%	58%	16%	.	-7%
CCn1cc2nc(SCc3cc(C)ccc3C)n(CCc3ccccc3)c(=O)c2n1	-4%[59 µM]	-10%	22%	-19%	.	.
